Measurements from PubChem BioAssay (EPA / NIEHS).
Records with an inconclusive call do not appear. A structure can be active in one record and inactive in another. The source made the active and inactive calls. How the source made its calls, unless noted: active means hit-call score of the fitted dose curve at least 0.9, where 1 is the maximum; inconclusive means response in the unintended direction; inactive means score below 0.9.

Key:
[1] = CCTE_Deisenroth_AIME_384WELL_CTox_Active: Cytotoxicity Assessment (CTOX) in CCTE's 384-well Estrogen Receptor Transactivation Assay with AIME metabolic competence (metabolism positive), Deisenroth Lab (AID 2284037);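 further: chemicals first conditioned 2 h by alginate-bound induced rat liver S9 before cells; activity means signal loss indicating cell death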
Procedure, shortened: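 Cytotoxicity in VM7Luc4E2 breast cells, 24 hour, measured as protease-substrate fluorescence loss, after 2-hour metabolic conditioning with induced rat hepatic S9 in alginate microspheres. Concentrations 0.002 - 200 uM, 10 points, bidirectional fitting.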

[2] = target: Estrogen receptor (Homo sapiens) (UniProt P03372); experiment: CCTE_Deisenroth_AIME_384WELL_LUC_Inactive: CCTE's 384-well Estrogen Receptor Transactivation Assay without AIME metabolic competence (ERTA luciferase; metabolism negative), Deisenroth Lab (AID 2284038);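 further: hits raise estrogen receptor luciferase signal so potencies reflect agonists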
Procedure, shortened: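 Metabolism-negative mode: AIME lids stamped in alginate-water, no hepatic S9. 2 h chemical incubation → medium onto VM7Luc4E2 ERTA, 24 h. Readout luciferase luminescence; gain-of-signal fit vs 17beta-estradiol. Conc. 0.002 - 200 uM.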

[3] = CCTE_Deisenroth_AIME_384WELL_CTox_Inactive: Cytotoxicity Assessment (CTOX) in CCTE's 384-well Estrogen Receptor Transactivation Assay without AIME metabolic competence (metabolism negative), Deisenroth Lab (AID 2284039);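 further: cell viability via live-cell protease substrate cleaved to fluorescent probe; cells exposed 24 h to medium preincubated 2 h with alginate-water beads without S9; loss of fluorescence signal means loss of viability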
Procedure, shortened: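 VM7Luc4E2 human breast cells received conditioned medium from a 2 h incubation of chemical with alginate-water microspheres (no S9), then were exposed 24 h. Viability was read as protease-substrate cleavage to a fluorescent probe; loss of signal was fitted bidirectionally over 0.002–200 uM.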

DIO2 (gene 1734) = experiment: CCTE_GLTED_hDIO2: CCTE's human Deiodinase 2 (DIO2) Inhibition Assay, Great Lakes Toxicology and Ecology Division (GLTED) Lab (AID 2284050)
Procedure, shortened: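 Triplicate cell-free incubations (3 h) of human DIO2 with chemical preceded colorimetric Sandell-Kolthoff quantitation of liberated iodide; DMSO served as negative control for curve fitting.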

DIO3 (gene 1735) = experiment: CCTE_GLTED_hDIO3: CCTE's human Deiodinase 3 (DIO3) Inhibition Assay, Great Lakes Toxicology and Ecology Division (GLTED) Lab (AID 2284055);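 further: potency is for inhibition seen as loss of released iodide signal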
Procedure, shortened: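 Steps: incubate adenovirus-produced hDIO3 with chemical for 3 hours; detect freed iodide via cerium-arsenic Sandell-Kolthoff colorimetry; compare with DMSO baseline.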

[4] = CCTE_Shafer_MEA_dev_active_electrodes_number: CCTE's Neural Network Formation Assay for Number of Active Electrodes, Shafer Lab (AID 2284040);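 on AC50: potency for loss of active electrodes versus DMSO so lower counts are hits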
Procedure, shortened: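 Developing rat cortical networks on MEAs, exposed DIV 0–12. Value is the AUC of active-electrode counts (≥5 spikes/min) from days 5, 7, 9, 12, relative to DMSO.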

[5] = CCTE_Shafer_MEA_dev_burst_rate: CCTE's Neural Network Formation Assay for Burst Rate, Shafer Lab (AID 2284042; active means hit-call score of the fitted dose curve at least 0.9, where 1 is the maximum; inactive means score below 0.9;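 on AC50: potency for loss of burst rate below DMSO control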)
Procedure, shortened: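 Rat primary cortical cultures on PEI/laminin MEA; compound from plating, re-dosed at DIV 5, 9 media change. Single-electrode bursts/recording length, well mean of active electrodes; AUC over DIV 5–12 recordings; loss-of-signal vs DMSO.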

[6] = CCTE_Shafer_MEA_dev_bursting_electrodes_number: CCTE's Neural Network Formation Assay for Number of Bursting Electrodes, Shafer Lab (AID 2284043);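 on AC50: potency is for loss of bursting electrodes relative to DMSO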
Procedure, shortened: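 Number of electrodes reaching ≥1 burst every 2 min was recorded at DIV 5, 7, 9 and 12 and collapsed as trapezoidal area under the curve. Cultures were rat cortical neurons on MEA plates, dosed continuously from plating with medium and treatment refreshed on DIV 5 and 9.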

[7] = CCTE_Shafer_MEA_dev_per_burst_interspike_interval: CCTE's Neural Network Formation Assay for Burst Interspike Interval, Shafer Lab (AID 2284044; active means hit-call score of the fitted dose curve at least 0.9, where 1 is the maximum; inactive means score below 0.9;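 further: mean spike spacing inside bursts as AUC over recordings on days 5 7 9 12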;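 on AC50: potency for a decrease of within-burst interspike interval below DMSO level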)
Procedure, shortened: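 Rat cortical primary cultures, 16 electrodes/well; compound from plating, renewed with full media change DIV 5 and 9. Spikes via adaptive detector; per-burst ISI well-mean over active bursting electrodes; AUC of DIV 5/7/9/12 recordings; loss-direction fit vs DMSO.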

[8] = CCTE_Shafer_MEA_dev_burst_duration_mean: CCTE's Neural Network Formation Assay for Mean Burst Duration, Shafer Lab (AID 2284045; active means hit-call score of the fitted dose curve at least 0.9, where 1 is the maximum; inactive means score below 0.9;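 on AC50: curve fitted for loss meaning shorter burst duration than DMSO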)
Procedure, shortened: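 Mean single-electrode burst duration (first to last spike), averaged over bursting electrodes per well, then integrated as area-under-curve across recordings at days 5, 7, 9 and 12. Rat cortical cultures on MEAs, compound present from plating, refreshed at feeds.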

[9] = CCTE_Shafer_MEA_dev_interburst_interval_mean: CCTE's Neural Network Formation Assay for Mean Interburst Interval, Shafer Lab (AID 2284046; active means hit-call score of the fitted dose curve at least 0.9, where 1 is the maximum; inactive means score below 0.9;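 further: well-mean interburst interval of bursting electrodes as AUC over four recording days; curve fitted for decrease in interburst interval relative to DMSO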)
Procedure, shortened: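 Rat cortical neurons, 1.5 x 10^5 cells/well, 48-well MEA; compound from day 0 through DIV 12, media and treatment renewed DIV 5/9. Recordings DIV 5, 7, 9, 12; well-mean interburst interval → trapezoidal AUC, loss direction vs DMSO.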

[10] = CCTE_Shafer_MEA_dev_inter_network_spike_interval_mean: CCTE's Neural Network Formation Assay for Mean Inter-network Spike Interval, Shafer Lab (AID 2284047; active means hit-call score of the fitted dose curve at least 0.9, where 1 is the maximum; inactive means score below 0.9)
Procedure, shortened: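 Primary rat cortical neurons on PEI-coated 48-well MEAs (16 electrodes/well) were exposed from plating day 0 to DIV 12, with dosing renewed at DIV 5 and 9. Recordings at DIV 5, 7, 9, 12 were collapsed by trapezoidal AUC, loss-of-signal fit vs DMSO.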

[11] = CCTE_Shafer_MEA_dev_network_spike_number: CCTE's Neural Network Formation Assay for Number of Network Spikes, Shafer Lab (AID 2284048; active means hit-call score of the fitted dose curve at least 0.9, where 1 is the maximum; inactive means score below 0.9;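 further: synchronized bursts across electrodes counted on days 5 7 9 12 and integrated as AUC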;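 on AC50: fit as a loss of signal meaning fewer network spikes than DMSO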)
Procedure, shortened: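 Number of network spikes (coordinated firing across electrodes) recorded on days 5, 7, 9 and 12 and summarised as area under the curve. Rat cortical cultures on MEA, continuous compound exposure with full medium/treatment exchange at DIV 5 and 9.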

[12] = CCTE_Shafer_MEA_dev_network_spike_peak: CCTE's Neural Network Formation Assay for Mean Number of Electrodes in Network Spike, Shafer Lab (AID 2284049; active means hit-call score of the fitted dose curve at least 0.9, where 1 is the maximum; inactive means score below 0.9;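 on AC50: fitted for loss of signal meaning fewer electrodes in network spikes than DMSO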)
Procedure, shortened: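 Rat cortical primary culture, 1.5 x 10^5 cells/well, 48-well MEA (16 electrodes/well). Dosing day 0 through DIV 12, full media/compound exchange DIV 5, 9. AxIS adaptive spike detection; AUC over days 5/7/9/12; loss-of-signal vs DMSO.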

[13] = CCTE_Shafer_MEA_dev_spike_duration_mean: CCTE's Neural Network Formation Assay for Mean Spike Duration, Shafer Lab (AID 2284051; active means hit-call score of the fitted dose curve at least 0.9, where 1 is the maximum; inactive means score below 0.9;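 further: mean network spike duration pooled as area under curve over DIV 5 to 12 recordings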;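 on AC50: potency for a decrease in mean network spike duration versus DMSO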)
Procedure, shortened: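 Rat cortical primary cultures, 48-well MEA (16 electrodes/well); compound from plating, renewed DIV 5, 9. Network spike duration (AxIS adaptive detector) recorded DIV 5/7/9/12, combined as trapezoidal AUC; loss direction vs DMSO.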

[14] = CCTE_Shafer_MEA_dev_network_spike_duration_std: CCTE's Neural Network Formation Assay for Standard Deviation of Network Spike Duration, Shafer Lab (AID 2284052; active means hit-call score of the fitted dose curve at least 0.9, where 1 is the maximum; inactive means score below 0.9;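 further: hits are decreases in network spike duration SD versus DMSO vehicle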)
Procedure, shortened: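 Rat cortical cultures, 1.5 x 10^5 cells/well, exposed continuously from plating to DIV 12 with media/compound renewal at DIV 5, 9. Spontaneous activity recorded DIV 5/7/9/12, AxIS adaptive spike detector; AUC across days; negative direction vs DMSO.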

[15] = CCTE_Shafer_MEA_dev_per_network_spike_spike_number_mean: CCTE's Neural Network Formation Assay for Mean Number of Spikes in a Network Spike, Shafer Lab (AID 2284053; active means hit-call score of the fitted dose curve at least 0.9, where 1 is the maximum; inactive means score below 0.9;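 on AC50: fitted as decrease in spikes per network spike relative to DMSO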)
Procedure, shortened: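 Rat cortical primary cultures on 48-well MEA; compound from day 0, re-dosed with full media change DIV 5, 9. Recorded DIV 5, 7, 9, 12; spikes in 0.05 s window at network-spike peak ÷ total network spikes; AUC; loss vs DMSO.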

[16] = CCTE_Shafer_MEA_dev_LDH: CCTE's Lactate Dehydrogenase Assay for Cytotoxicity in the Neural Network Formation Assay, Shafer Lab (AID 2284068);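 further: exposure for twelve days from plating with re-dosing on DIV 5 and 9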
Procedure, shortened: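 Rat cortical primary neurons, MEA culture; dosing day 0–12, full medium plus compound exchange DIV 5, 9. Read-out: LDH enzyme activity, spectrophotometric. DMSO = negative control/baseline; signal loss → cytotoxicity.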

[17] = CCTE_Shafer_MEA_acute_AB: CCTE's Alamar Blue Assay for Cytotoxicity in the Neural Acute Assay, Shafer Lab (AID 2284069);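 further: active compounds lower the viability signal compared with DMSO wells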
Procedure, shortened: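 Read-out: resazurin fluorescence (ex 544, em 590 nm) after CTB reagent at 1:6 dilution in fresh media. Cells: primary rat cortical neuron networks, DIV 13 or 15, chemically exposed on MEA plates; DMSO as negative control/baseline.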

[18] = UKN5_HCS_SBAD2_cell_viability: Viability Assessment in the University of Konstanz (UKN) Leist Lab Neurite Outgrowth Assay in human iPSC-derived immature Dorsal Root Ganglia Neurons (UKN5) (AID 2284056; active means hit-call score of the fitted dose curve at least 0.9, where 1 is the maximum; inactive means score below 0.9)
Procedure, shortened: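 iPSC-derived immature peripheral neurons (SBAD2) seeded on Matrigel with CHIR99021, SU5402 and DAPT, dosed 1 h later for 24 h. Viability from Hoechst H-33342 and calcein-AM live staining, high-content imaging; bidirectional fit versus DMSO.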

Measured: AC50

Sequence of Estrogen receptor (Homo sapiens) (P03372 whole entry, looked up): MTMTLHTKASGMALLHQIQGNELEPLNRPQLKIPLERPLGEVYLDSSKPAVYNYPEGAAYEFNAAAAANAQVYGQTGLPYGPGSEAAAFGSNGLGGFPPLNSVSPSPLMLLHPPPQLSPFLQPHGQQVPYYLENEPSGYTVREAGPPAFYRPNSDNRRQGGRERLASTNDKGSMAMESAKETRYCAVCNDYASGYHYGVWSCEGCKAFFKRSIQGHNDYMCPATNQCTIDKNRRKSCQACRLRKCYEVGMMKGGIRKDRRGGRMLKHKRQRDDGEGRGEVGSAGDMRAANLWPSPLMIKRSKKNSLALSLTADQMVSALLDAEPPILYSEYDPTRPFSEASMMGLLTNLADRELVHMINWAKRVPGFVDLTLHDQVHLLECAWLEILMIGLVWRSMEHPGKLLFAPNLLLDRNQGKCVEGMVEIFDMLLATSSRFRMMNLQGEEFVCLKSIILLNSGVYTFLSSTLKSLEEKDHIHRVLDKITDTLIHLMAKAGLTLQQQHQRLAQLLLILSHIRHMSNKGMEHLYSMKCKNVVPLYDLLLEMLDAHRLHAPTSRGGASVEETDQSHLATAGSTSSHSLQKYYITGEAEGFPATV

O=c1cc(-c2ccccc2)oc2ccccc12
inactive: [1] | [2] | [3]

CCCCCc1ccc(Cl)cc1
inactive: [1] | [2]

CCCCCCCC[N+](C)(CCCCCCCC)CCCCCCCC
active: [1] 39.3 µM | [3] 19.2 µM | DIO2 (gene 1734) 20.6 µM | DIO3 (gene 1735) 3.85 µM

CCN(CCC#N)c1ccc(N=Nc2c(Cl)cc([N+](=O)[O-])cc2Cl)cc1
active: [3] 100 µM | DIO3 (gene 1735) 63.7 µM
inactive: [1] | [2] | DIO2 (gene 1734)

CC(=O)OC(C)C
inactive: [1] | [2]

CN(C)c1ccc(C(=N)c2ccc(N(C)C)cc2)cc1
active: [1] 100 µM | [3] 31.1 µM | [4] 2.89 µM | [5] 1.71 µM | [6] 2.27 µM | [7] 3.43 µM | [8] 4.06 µM | [9] 2.95 µM | [11] 1.35 µM | [12] 2.88 µM | [13] 2.42 µM | [14] 1.73 µM | [15] 2.39 µM | [16] 3.2 µM
inactive: [10]

O=C(c1ccccc1)C1CCC1
inactive: [2]

CO[Si](OC)(OC)c1ccccc1
inactive: [1] | [2] | [17]

Oc1ccc(Cl)cc1Cc1cc(Cl)ccc1O
active: [1] 102 µM | [3] 100 µM | DIO2 (gene 1734) 88.4 µM | DIO3 (gene 1735) 57.3 µM

O=S1(=O)OC(c2ccc(O)cc2)(c2ccc(O)cc2)c2ccccc21
inactive: [1] | [2] | [3]
active: DIO2 (gene 1734) 100 µM | DIO3 (gene 1735) 100 µM

C=C1C2CCC(C2)C1(C)C (configuration not stated)
inactive: [1] | [2] | [3]

O=C1CCCC1
inactive: [1] | [2]

CCOC(=O)CC
inactive: [1] | [2] | [3]

CCCCCCCCCCOS(=O)(=O)O
inactive: [2]
active: [1] 19.8 µM | [3] 19.8 µM

CCCCC/C=C\CCC=O
inactive: [2] | [3]
active: [1] 100 µM

OC1CCCC1
inactive: [1] | [2] | [3]

C=CC(=O)NC(C)(C)CS(=O)(=O)O
inactive: [1] | [2] | [3]

CC=C1CC2C=CC1C2 (configuration not stated)
inactive: [1] | [2] | [3]
active: DIO2 (gene 1734) 100 µM | DIO3 (gene 1735) 47.9 µM

Cc1ccc(C(C)c2ccc(C)c(C)c2)cc1C
inactive: [2]

O=C1C(N(CO)C(=O)NCO)N(CO)C(=O)N1CO (configuration not stated)
inactive: [1] | [2] | [3]

O=C(C=Cc1ccccc1)OCc1ccccc1
inactive: [1] | [3]
active: [2] 26.3 µM | DIO2 (gene 1734) 14.6 µM | DIO3 (gene 1735) 5.5 µM

CCCCCCCCCCCCCOP(=O)(O)O
active: DIO2 (gene 1734) 80.5 µM | DIO3 (gene 1735) 12 µM

Cc1ccc(N/N=c2\c(=O)cc/c(=N/Nc3ccc(S(=O)(=O)O)cc3)c2=O)c(C)c1
inactive: DIO2 (gene 1734)
active: DIO3 (gene 1735) 114 µM

CC=CC(F)(F)C(F)(F)C(F)(F)F
not listed: [1] | [2] | [3] | DIO2 (gene 1734) | DIO3 (gene 1735) | [16] | [17] | [18]
inactive: all other assays above

O=S(=O)(O)c1ccccc1C=Cc1ccc(-c2ccc(C=Cc3ccccc3S(=O)(=O)O)cc2)cc1
inactive: [2] | DIO2 (gene 1734)
active: DIO3 (gene 1735) 100 µM

N[C@H]1C(O)O[C@H](CO)[C@H](O)[C@@H]1O (some centres not stated)
inactive: [5] | [8] | [9] | [10] | [11] | [14]
active: [6] 24.8 µM | [7] 2.98 µM | [12] 25.4 µM | [13] 25.3 µM | [15] 25.6 µM | [16] 15 µM

c1ccc2c(c1)ccc1cc3c(ccc4ccccc43)cc12
not listed: [1] | DIO2 (gene 1734) | DIO3 (gene 1735) | [17] | [18]
inactive: all other assays above

Nc1ncn([C@@H]2O[C@H](CO)[C@@H](O)[C@H]2O)c(=O)n1
inactive: [4] | [5] | [6] | [7] | [8] | [9] | [10] | [11] | [12] | [13] | [14] | [15] | [18] | [16]
active: [4] 2.13 µM | [6] 1.34 µM | [7] 2.4 µM | [11] 2.26 µM | [12] 4.18 µM | [13] 4.17 µM | [15] 2.56 µM | [16] 5.16 µM

NC(CO)(CO)CO
inactive: [2] | [3]

CC(C)C1=CC2=CC[C@@H]3[C@](C)(CCC[C@@]3(C)C(=O)O)[C@H]2CC1
active: DIO2 (gene 1734) 100 µM | DIO3 (gene 1735) 79.8 µM

CC1=NN(c2cc(S(=O)(=O)O)ccc2Cl)C(=O)C1N=Nc1ccccc1 (configuration not stated)
inactive: [2] | [3]
